In the library only some 3.1% were active in any assay of this set; here they are far more common.
MITF act: activators of MITF-driven TRPM1 promoter activity in SK-MEL-5 cells; SK-MEL-5 TRPM1-promoter luciferase, 24 h; % of positive control, neutral wells = 0; hit rate 0.75% among 300,000; activation, % at 12.5 µM; AID 588334;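 active means mean activation of at least 80% with every replicate also reaching 80%; inconclusive means mean reaches 80% but some replicate falls short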;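 further: 0% = neutral control wells and 100% = parthenolide positive control wells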
Wnt act: activates Wnt/beta-catenin signaling in a reporter cell assay | activator, plate reader | activation, % at 9.35 µM | hit rate 1.2% among 300,000 | AID 743398; in the data active means activation above about 30%, passing the limit was not always enough; inconclusive means no clear call, values can overlap the other calls;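 further: 0% = neutral control wells and 100% = positive control wells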
esBAF inh: SWI/SNF esBAF complex inhibition | hit rate 2% among 350,000 | AID 602393 | mouse ES cells, Bmi1-luciferase knock-in reporter, 24 h; 100% = twice the neutral-well signal | reporter increase, % at 12.5 µM; in the data active means activation above about 40%; inconclusive means no clear call, values can overlap the other calls;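 further: 0% = median of the plate's neutral control wells and 100% = double that signal; a rise in the Bmi1 reporter signal indicates esBAF inhibition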
Rtt109 HAT inh: C. albicans Rtt109 histone acetyltransferase inhibition; purified Rtt109/Vps75, ThioGlo CoA-SH fluorescence, 4 h; inhibition, % at 34.9 µM; hit rate 0.16% among 330,000; AID 540336;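 active means inhibition of at least 50% in every replicate; inconclusive means best replicate reaches 50% inhibition but some replicates fall short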
Statin myotox sup: suppressors of simvastatin-induced myotoxicity in C2C12 myotubes; ATP luminescence, 48 h; scaled: DMSO 0, geranylgeraniol control 100; rescue of ATP level, % at 7.49 µM; hit rate 0.78% among 330,000; AID 602340;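 active means mean ATP rescue above about 67%, or every replicate alone reaching that limit, limit read from the data, passing the limit was not always enough; inconclusive means no clear call, values can overlap the other calls; inactive means mean under the limit and some replicate under it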;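 further: myotubes were challenged with 10 µM simvastatin during compound exposure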
Starred values were filed as active, the others as inactive; ? = inconclusive; . = not tested or not shown.

SMILES | MITF act | Wnt act | esBAF inh | Rtt109 HAT inh | Statin myotox sup
Cc1ccsc1/C=N/Nc1ccc(C(=O)O)cc1 | -62.7 | 12.1 | -44.6 | -6.3 | 7.1
O=C(Nc1nnc(SCc2ccc(F)cc2)s1)c1ccc2ncsc2c1 | 9.9 | 9.8 | . | -3.0 | .
Cc1sc(NC(=S)NC(=O)C(C)(C)C)c(C(N)=O)c1C | 14.5 | . | 47.4* | -1.2 | 12.0
CCOc1cc(CNCc2cccs2)cc(Br)c1OC | 0.6 | -1.8 | 0.5 | 9.5 | 97.1*
COc1ccc(S(=O)(=O)Nc2cccc3c2O[C@@H](CN(C)S(=O)(=O)c2ccc(Cl)cc2)[C@@H](C)CN([C@@H](C)CO)C3=O)cc1 | . | . | 2.5 | . | -55.5
C[C@@H]1CN([C@H](C)CO)C(=O)c2cc(C3=CCCC3)cnc2O[C@H]1CN(C)C(=O)C1CCOCC1 | . | . | -3.2 | . | -5.2
COc1cc(C2=NOC(C(=O)NCc3ccco3)C2)cc(OC)c1OC (configuration not stated) | 11.4 | . | . | 8.4 | .
COc1cc(NS(=O)(=O)c2ccc(N/C=C(\C=O)c3nc4ccccc4o3)cc2)nc(OC)n1 | -1.0 | -4.7 | -6.2 | ? | 5.1
O=C(Nc1nc2ccc(Cl)cc2s1)c1ccc(Br)o1 | 59.0 | 10.2 | 61.8* | -8.2 | -3.5
CCCC#Cc1ccc2c(c1)O[C@@H](CN(C)C(=O)C1CCCCC1)[C@H](C)CN([C@@H](C)CO)S2(=O)=O | . | . | 4.2 | . | -45.2
CCNC(=O)C[C@@H]1C=C[C@@H](NS(=O)(=O)c2ccc(C)cc2)[C@@H](CO)O1 | . | . | 0.2 | . | -3.6
CN(C)/C=C/C=C1C(=O)CCCC1=O | -2.6 | 72.7* | -1.7 | ? | 2.1
O=C(Nc1ccc(Cl)cc1)NC1CCCCC1 | ? | 66.1* | . | -0.9 | .

Screening results from PubChem.
